Data reported in PubChem BioAssay (NCATS).
Results filed as inconclusive are left out. Calls of active or inactive are those of the source. Unless noted, calls follow the shape of the dose curve; as a rule, active = well fitted curve in the direction sought with a large enough effect; inconclusive = small, poorly fitted or top-dose-only effect, or another doubt; inactive = no such curve, though single readings can be large; an effect the other way counts as inactive or inconclusive.

Experiments:
[1] = qHTS to identify inhibitors of the type 1 interferon - major histocompatibility complex class I in skeletal muscle: primary screen against the NCATS Pharmaceutical Collection (AID 1347407);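 also: luminescence of HiBiT knocked into endogenous HLA-B as interferon-induced MHC class I level; % is scaled to controls: 0 for no effect and ±100 for the full control effect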
In short: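 Immortalized human myoblasts (C25cl48) with HiBiT knocked into endogenous HLA-B*08:01 were stimulated with 4.0 ng/ml IFN-beta and treated with compounds ([…] top 46 uM) for 24 hrs at 37 C. HiBiT lytic luminescence read.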

[2] = qHTS for inhibitors of adenylyl cyclases using a fission yeast platform: a pilot screen against the NCATS LOPAC library (AID 1347410);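 also: plate controls were DMSO vehicle for no effect and DPI positive control for full effect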
In short: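 S. pombe CHP2027 (AC9-GNAS-PDE4D2) carrying PKA-repressed fbp1-GFP, incubated 18 h at 30C in EMM with LOPAC compounds at up to 57 uM. GFP gain-of-signal read by laser scanning cytometry; DMSO negative control.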

[3] = qHTS to identify inhibitors of the type 1 interferon - major histocompatibility complex class I in skeletal muscle: primary screen against the NCATS Mechanism Interrogation Plate v5.0 (MIPE) Libary (AID 1347411);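 also: plate controls were vehicle for no effect and reference inhibitor for full effect; nearly all actives have a fitted effect of over 65% in size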
In short: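 Luminescence from HiBiT-tagged endogenous HLA-B*08:01 served as the MHC class I read-out. CRISPR-engineered C25cl48 human myoblasts received 4.0 ng/ml IFN-beta plus compound for 24 hrs, with an 11-point, 1:3 series topping at 46 uM final.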

[4] = target: Protein phosphatase 1D (Homo sapiens) (UniProt O15297); test: RapidFire Mass Spectrometry qHTS Assay for Modulators of WT P53-Induced Phosphatase 1 (WIP1) (AID 1347424);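 also: amount of dephosphorylated VEPPL-S-QETFS peptide product formed by WIP1; series mostly up to about 63 µM; plate controls were DMSO wells for no effect and GSK830371 inhibitor control at 10 µM for full effect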
In short: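 WIP1 (10 nM final) was preincubated 1 h at room temperature with compounds in Tris-HCl pH 7.5, 30 mM MgCl2, TCEP, EGTA, BSA; 2 uM VEPPL-pS-QETFS phosphopeptide was added for 5 min, quenched with formic acid, and dephosphorylated product quantified by RapidFire MS.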

[5] = target: Protein phosphatase 1D (Homo sapiens) (UniProt O15297); test: Rhodamine-PBP qHTS Assay for Modulators of WT P53-Induced Phosphatase 1 (WIP1) (AID 1347425); also: % of control where 0% means no effect
In short: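 Steps: enzyme with Rh-PBP sensor and compounds, room-temperature incubation of 1 hr, baseline read, addition of VEPPL-pS-QETFS (10 uM final), kinetic fluorescence reads at 525/598 nm. Activity equals final minus baseline signal.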

[6] = Primary qHTS for inhibitors of La Crosse Virus (LACV) - induced cell death in SH-SY5Y cells (AID 1508616);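 also: top concentration of the series differs between compounds; 0% = infected DMSO wells and 100% = uninfected DMSO wells; higher means more rescue of cells from virus-induced death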
In short: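 Protection against LACV-induced cell death is scored in SH-SY5Y cells exposed to compounds and virus (0.01 MOI) for 6 days. Data normalized to virus-infected DMSO wells and virus-free DMSO wells.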

[7] = target: Calcium and integrin-binding protein 1 (Homo sapiens) (UniProt Q99828); test: Validation qHTS for Identification of Calcium Integrin Binding protein 1 (CIB1) Competitor (AID 1508618); also: % is scaled to controls: 0 for no effect and ±100 for the full control effect
In short: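 In this qHTS validation, the LOPAC set (up to 114 uM) was tested for blocking CIB1 binding to a fluorescein-tagged alphaIIb peptide, with FP detection at 480/540 nm.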

[8] = target: Calcium and integrin-binding protein 1 (Homo sapiens) (UniProt Q99828); test: Primary qHTS for Identification of Calcium Integrin Binding Protein 1 (CIB1) Competitor (AID 1508620);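 also: GST tagged CIB1 binding a fluorescein labelled alphaIIb integrin peptide tracer; top concentration of the series differs between compounds; % is scaled to controls: 0 for no effect and ±100 for the full control effect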
In short: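 Fluorescence polarization competition: CIB1-GST (1 uM final) preincubated with compound 15 min at room temperature, then FITC-labeled alphaIIb peptide (100 nM final) added for another 15 min. Polarization read at Ex 480/Em 540.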

[9] = target: Single-stranded DNA cytosine deaminase (Homo sapiens) (UniProt Q9GZX7); test: Validation qHTS assay for inhibitors of Activation Induced Cytidine Deaminase (AID): AID signal (AID 1347429); also: % is scaled to controls: 0 for no effect and ±100 for the full control effect
In short: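 Fluorescence at 540 nm excitation and 590 nm emission reports ssDNA cytosine deamination by AID, with UDG in the same well. Compound-treated reactions ran 4 hr at room temperature with DJC20/DJC23 substrate, followed by 30 min NaOH treatment.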

[10] = Primary qHTS for small molecule stabilizers of the endoplasmic reticulum resident proteome: Secreted ER Calcium Modulated Protein (SERCaMP) assay (AID 1508630); also: % is scaled to controls: 0 for no effect and ±100 for the full control effect
In short: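 GLuc-SERCaMP-expressing SH-SY5Y cells, pretreated 16 h with compound, are challenged with thapsigargin to empty ER calcium stores; after 4 h, coelenterazine is added directly to the medium and luminescence is imaged.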

[11] = A High-Content qHTS Against Drug Library for the Identification of Small Molecules that Inhibit DYT1 Early Onset Primary Dystonia-Associated Cell Pathology (AID 1645839; calls by dose curve; also: series mostly up to about 46 µM)
In short: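 Readout: %pathology, the punctate EGFP-TorsinA distribution from imaging, as the primary channel and cell count as the toxicity counterscreen. HEK293 Flp-In cells expressing delE TorsinA were induced with tetracycline and treated with compound for 48 h.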

[12] = Counterscreen qHTS for small molecule stabilizers of the endoplasmic reticulum resident proteome: GLuc-NoTag assay (AID 1508627);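 also: SH-SY5Y cells given compound then 100 nM thapsigargin to empty ER calcium; series mostly up to about 76 µM; 0% = thapsigargin alone and -100% = DMSO vehicle control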
In short: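 SH-SY5Y cells stably expressing constitutively secreted GLuc (no SERCaMP tag) were pre-incubated 5 h, treated with compound for 19 h, then 100 nM thapsigargin for 4 h at 37C; medium GLuc read by coelenterazine luminescence.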

[13] = Confirmatory qHTS for small molecule stabilizers of the endoplasmic reticulum resident proteome: Secreted ER Calcium Modulated Protein (SERCaMP) assay (AID 1508628); also: series mostly up to about 76 µM; % is scaled to controls: 0 for no effect and ±100 for the full control effect; nearly all actives have a fitted effect of over 40% in size
In short: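 SH-SY5Y cells stably expressing GLuc-SERCaMP, treated 16 h with compound (primary 1.53, 7.67, 38.3 uM; confirmation 11 concentrations, up to 76.6 uM), then 100 nM thapsigargin for 4 h. Secreted Gaussia luciferase in medium read by coelenterazine luminescence.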

Single-stranded DNA cytosine deaminase (Homo sapiens), sequence (Q9GZX7 whole entry, looked up): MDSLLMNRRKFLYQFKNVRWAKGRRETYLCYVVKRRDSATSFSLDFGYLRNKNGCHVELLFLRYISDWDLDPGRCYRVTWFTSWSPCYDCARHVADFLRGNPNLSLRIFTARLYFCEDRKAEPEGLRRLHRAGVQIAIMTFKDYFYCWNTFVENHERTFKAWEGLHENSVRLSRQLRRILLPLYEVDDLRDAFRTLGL
Protein phosphatase 1D (Homo sapiens), sequence (O15297 whole entry, looked up): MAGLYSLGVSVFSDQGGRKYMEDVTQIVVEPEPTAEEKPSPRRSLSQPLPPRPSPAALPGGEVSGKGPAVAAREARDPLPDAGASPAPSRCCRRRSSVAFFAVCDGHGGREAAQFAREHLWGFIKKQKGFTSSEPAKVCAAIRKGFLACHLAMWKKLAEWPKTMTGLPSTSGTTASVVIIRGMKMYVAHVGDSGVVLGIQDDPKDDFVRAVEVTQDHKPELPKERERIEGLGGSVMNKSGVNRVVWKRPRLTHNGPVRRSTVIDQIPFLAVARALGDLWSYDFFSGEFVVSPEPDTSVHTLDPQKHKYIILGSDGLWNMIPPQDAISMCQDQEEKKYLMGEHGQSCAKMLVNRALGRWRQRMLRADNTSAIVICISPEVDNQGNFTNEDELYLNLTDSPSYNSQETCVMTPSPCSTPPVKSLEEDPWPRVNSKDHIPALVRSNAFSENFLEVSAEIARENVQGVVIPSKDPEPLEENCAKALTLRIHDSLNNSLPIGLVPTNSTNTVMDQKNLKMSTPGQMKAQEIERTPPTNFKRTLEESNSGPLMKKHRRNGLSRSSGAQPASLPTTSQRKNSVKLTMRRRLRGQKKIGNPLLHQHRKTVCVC
Calcium and integrin-binding protein 1 (Homo sapiens), sequence (Q99828 whole entry, looked up): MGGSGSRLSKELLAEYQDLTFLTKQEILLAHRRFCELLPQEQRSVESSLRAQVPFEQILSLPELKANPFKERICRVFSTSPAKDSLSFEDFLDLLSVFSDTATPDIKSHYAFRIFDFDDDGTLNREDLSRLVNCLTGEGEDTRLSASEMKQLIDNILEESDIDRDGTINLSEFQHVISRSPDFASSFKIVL

CC(C)c1c(C(=O)Nc2ccccc2)c(-c2ccccc2)c(-c2ccc(F)cc2)n1CC[C@@H](O)C[C@@H](O)CC(=O)O
inactive: Potency [1] | outcome [2] | Potency [3] | outcome [4] | outcome [5] | outcome [6] | outcome [7] | outcome [8]

NC(N)=NCCC[C@H](N)C(=O)O
inactive: activity change, negative = inhibition [1] -4.76% [at 3.83 µM] | outcome [2] | activity change, negative = inhibition [4] -3.57% [at 6.17 µM] | Potency [9] | outcome [6] | Potency [10] | % pathology change, negative = correction [11] 17.5% [at 4.63 µM]

Cn1c(=O)c2c(ncn2CC2OCCO2)n(C)c1=O
inactive: Potency [1] | Potency [3] | outcome [4] | outcome [5] | outcome [6] | outcome [8] | Potency [11]

CCCCc1ncc(/C=C(\Cc2cccs2)C(=O)O)n1Cc1ccc(C(=O)O)cc1
inactive: Potency [1] | outcome [2] | outcome [4] | outcome [8] | Potency [11]

CC(C)C(=O)c1c(C(C)C)nn2ccccc12
inactive: Potency [1] | outcome [2] | outcome [4] | Potency [9] | outcome [6] | outcome [7] | outcome [8] | Potency [10]

Nc1nc2c(ncn2CCC(CO)CO)c(=O)[nH]1
inactive: Potency [1] | outcome [4] | outcome [5] | outcome [6] | outcome [8] | Potency [10]

C=CCn1c(=O)n([C@@H]2O[C@H](CO)[C@@H](O)[C@H]2O)c2nc(N)[nH]c(=O)c21
inactive: Potency [1] | outcome [4] | outcome [5] | outcome [6] | outcome [8] | Potency [12] | Potency [13] | Potency [11]

Cn1cc[nH]c1=S
inactive: Potency [1] | outcome [4] | outcome [5] | outcome [6] | outcome [8] | Potency [10]

CCCCCCCCCCCCCCCC(=O)NCCO
inactive: Potency [1] | outcome [4] | outcome [5] | Potency [9] | outcome [6] | outcome [8] | Potency [12] | Potency [10] | Potency [11]

OCc1cc(C(O)CNCCCCCCOCCCCc2ccccc2)ccc1O (configuration not stated)
inactive: Potency [1] | outcome [4] | outcome [5] | Potency [9] | outcome [6] | outcome [7] | outcome [8] | Potency [10]

CC(C)(C)NCC(O)COc1ccc(NC(=O)NC2CCCCC2)cc1 (configuration not stated)
inactive: Potency [1] | outcome [4] | outcome [5] | outcome [6] | outcome [8] | Potency [10]

CC1=C(CC(=O)O)c2cc(F)ccc2/C1=C\c1ccc(S(C)(=O)=O)cc1
inactive: Potency [1] | outcome [2] | Potency [9] | outcome [6] | outcome [7] | outcome [8] | Potency [10] | Potency [11]

N[C@@H](CSSC[C@H](N)C(=O)O)C(=O)O
inactive: activity change, negative = inhibition [1] 0.957% [at 0.727 µM] | activity change, negative = inhibition [4] -0.373% [at 0.505 µM] | activity change, negative = inhibition [5] 14.5% [at 0.575 µM] | activity change [6] -4.86% [at 0.0343 µM] | activity change, negative = inhibition [8] 1.18% [at 1.07 µM]

CCN(CC)C(=O)Nc1ccc(OCC(O)CNC(C)(C)C)c(C(C)=O)c1 (configuration not stated)
inactive: Potency [1] | outcome [4] | outcome [5] | outcome [6] | outcome [8] | Potency [10]
